This is an account of results in the supplement of paper PMC12645437, “Orthogonal IMiD-Degron Pairs Induce Selective Protein Degradation in Cells” (ACS Chemical Biology, 2025).

This assay deals with T1, CRBN, Q96SW2.
T1 chain: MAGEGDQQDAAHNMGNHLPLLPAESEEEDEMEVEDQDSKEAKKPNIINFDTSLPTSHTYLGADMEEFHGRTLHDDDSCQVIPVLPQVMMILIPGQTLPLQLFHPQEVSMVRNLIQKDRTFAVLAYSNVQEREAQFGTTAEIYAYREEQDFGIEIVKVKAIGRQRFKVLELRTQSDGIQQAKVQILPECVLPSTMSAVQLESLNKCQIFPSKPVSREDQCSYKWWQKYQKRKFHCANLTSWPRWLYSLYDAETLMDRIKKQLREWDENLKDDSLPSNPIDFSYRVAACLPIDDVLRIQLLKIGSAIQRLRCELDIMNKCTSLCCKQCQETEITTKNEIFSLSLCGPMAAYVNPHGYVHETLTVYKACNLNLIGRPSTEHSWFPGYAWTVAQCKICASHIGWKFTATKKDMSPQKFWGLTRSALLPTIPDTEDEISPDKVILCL
Kind of assay: log2 fold change of degron read counts, EGFP-low vs EGFP+ sorted cells (limma voom), compound-induced degradation; higher = more compound-induced degradation of the degron-EGFP fusion; degrons are variants of IKZF1/3 zinc finger 2; compound dose not given here. Particulars: Jurkat, 18 h.

[1] abbreviates: compound: compound 19 (5-tert-butyl-thalidomide).
The mark [2] stands for this setting: compound: compound 22 (5-morpholino-thalidomide).
Where [3] appears, read: compound: compound 33 (diphenyl IMiD analogue).

The full ranking holds about 8,300 sequences; the median of “log2 fold change of degron read counts, EGFP-low vs EGFP+ sorted cells (limma voom), compound-induced degradation” is about -1.1, and the highest 2% start at about 3.2. Only a selection was taken, and the highest values are over-represented in it overall.
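Further: pooled lentiviral library of zinc finger degron-EGFP fusions in mCherry-positive Jurkat cells, FACS-sorted after compound exposure, with degron abundance counted by next-generation sequencing.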

B1: 46F_47I_49E_50I_52G_53R_54A_55F_67L_, Q9UKT9 (peptide)
chain: FICEICGRAFTQKGNLLRHIKL
With B1, the “log2 fold change of degron read counts” value was -2.83 under setting [1], -1.59 under setting [2], -1.38 under setting [3] and -0.306 (compound: thalidomide).

B2: 46F_47N_49P_50V_52G_53A_54H_55F_67L_, Q9UKT9 (peptide)
chain: FNCPVCGAHFTQKGNLLRHIKL
Take B2: the “log2 fold change of degron read counts” value stood at 2.14 under setting [1], 0.242 under setting [2], 0.245 under setting [3] and 0.138 (compound: thalidomide).

B3: 46F_47R_49E_50Q_52G_53A_54M_55F_67L_, Q9UKT9 (peptide)
chain: FRCEQCGAMFTQKGNLLRHIKL
Turning to B3, the “log2 fold change of degron read counts” value under setting [1] was -2.73, the “log2 fold change of degron read counts” value under setting [2] was -3.44, the “log2 fold change of degron read counts” value under setting [3] was -1.59 and the “log2 fold change of degron read counts” value (compound: thalidomide) was -1.56.

B4: 46F_47N_49D_50Q_52G_53A_54A_55F_67L_, Q9UKT9 (peptide)
chain: FNCDQCGAAFTQKGNLLRHIKL
Take B4: the “log2 fold change of degron read counts” value runs as follows: under setting [1], -1.89; under setting [2], -2.81; under setting [3], -2.8; (compound: thalidomide) -2.92.

B5: 46L_47H_49E_50I_52G_53F_54H_55C_67L_, Q9UKT9 (peptide)
chain: LHCEICGFHCTQKGNLLRHIKL
On to B5, for which the “log2 fold change of degron read counts” value turned out to be 1.32 under setting [1], 1.17 under setting [2], 1.52 under setting [3] and 1.23 (compound: thalidomide).

B6: 46L_47C_49N_50Q_52G_53F_54E_55C_67L_, Q9UKT9 (peptide)
chain: LCCNQCGFECTQKGNLLRHIKL
With B6, the “log2 fold change of degron read counts” value runs as follows: under setting [1], -2.68; under setting [2], -2.78; under setting [3], -2.7; (compound: thalidomide) -2.45.

B7: 46F_47M_49D_50V_52G_53A_54A_55F_67L_, Q9UKT9 (peptide)
chain: FMCDVCGAAFTQKGNLLRHIKL
Take B7: the “log2 fold change of degron read counts” value is -0.0468 under setting [1], 1.05 under setting [2], 2.19 under setting [3] and -0.154 (compound: thalidomide).

B8: 46F_47C_49E_50V_52G_53A_54D_55F_67L_, Q9UKT9 (peptide)
chain: FCCEVCGADFTQKGNLLRHIKL
As to B8, the “log2 fold change of degron read counts” value is -0.0408 under setting [1], -0.873 under setting [2], 0.0623 under setting [3] and -0.497 (compound: thalidomide).

B9: 46L_47Q_49N_50Q_52G_53F_54C_55C_67L_, Q9UKT9 (peptide)
chain: LQCNQCGFCCTQKGNLLRHIKL
With B9, the “log2 fold change of degron read counts” value is, setting by setting: under setting [1], -2.28; under setting [2], -2.29; under setting [3], -2.54; (compound: thalidomide) -1.12.

B10: 46F_47K_49N_50Q_52G_53H_54R_55F_67L_, Q9UKT9 (peptide)
chain: FKCNQCGHRFTQKGNLLRHIKL
Take B10: the “log2 fold change of degron read counts” value is -2.45 under setting [1], -2.52 under setting [2], -2.56 under setting [3] and -2.52 (compound: thalidomide).

B11: 46F_47W_49P_50V_52G_53A_54K_55F_67L_, Q9UKT9 (peptide)
chain: FWCPVCGAKFTQKGNLLRHIKL
Take B11: the “log2 fold change of degron read counts” value came to 2.74 under setting [1], 3.29 under setting [2], 0.923 under setting [3] and 0.809 (compound: thalidomide).

B12: 46F_47E_49P_50V_52G_53A_54K_55F_67L_, Q9UKT9 (peptide)
chain: FECPVCGAKFTQKGNLLRHIKL
Turning to B12, the “log2 fold change of degron read counts” value runs as follows: under setting [1], -0.0658; under setting [2], -1.21; under setting [3], -0.306; (compound: thalidomide) 2.62.

B13: 46F_47V_49P_50V_52G_53A_54K_55F_67L_, Q9UKT9 (peptide)
chain: FVCPVCGAKFTQKGNLLRHIKL
Turning to B13, the “log2 fold change of degron read counts” value is -0.585 under setting [1], 1.91 under setting [2], -0.53 under setting [3] and 2.09 (compound: thalidomide).

B14: 46F_47A_49P_50V_52G_53A_54K_55F_67L_, Q9UKT9 (peptide)
chain: FACPVCGAKFTQKGNLLRHIKL
Turning to B14, the “log2 fold change of degron read counts” value by setting is: under setting [1], 3.4; under setting [2], 1.28; under setting [3], -1.29; (compound: thalidomide) 0.727.

B15: 46F_47N_49P_50V_52G_53A_54K_55F_67L_, Q9UKT9 (peptide)
chain: FNCPVCGAKFTQKGNLLRHIKL
Regarding B15, the “log2 fold change of degron read counts” value reads like this: under setting [1], 1.67; under setting [2], 0.844; under setting [3], -1.26; (compound: thalidomide) 0.347.

B16: 46F_47H_49P_50V_52G_53A_54K_55F_67L_, Q9UKT9 (peptide)
chain: FHCPVCGAKFTQKGNLLRHIKL
Turning to B16, the “log2 fold change of degron read counts” value worked out at 2.35 under setting [1], 1.96 under setting [2], 0.171 under setting [3] and 0.556 (compound: thalidomide).

B17: 46F_47K_49P_50V_52G_53A_54K_55F_67L_, Q9UKT9 (peptide)
chain: FKCPVCGAKFTQKGNLLRHIKL
Turning to B17, the “log2 fold change of degron read counts” value under setting [1] is -1.68, the “log2 fold change of degron read counts” value under setting [2] was -2.82, the “log2 fold change of degron read counts” value under setting [3] was -3.08 and the “log2 fold change of degron read counts” value (compound: thalidomide) was -1.18.

B18: 46F_47F_49P_50V_52G_53A_54K_55F_67L_, Q9UKT9 (peptide)
chain: FFCPVCGAKFTQKGNLLRHIKL
As to B18, the “log2 fold change of degron read counts” value under setting [1] came to 2.79, the “log2 fold change of degron read counts” value under setting [2] was 2.64, the “log2 fold change of degron read counts” value under setting [3] was found to be 0.946 and the “log2 fold change of degron read counts” value (compound: thalidomide) was determined as 0.56.

B19: 46F_47Q_49P_50V_52G_53A_54K_55F_67L_, Q9UKT9 (peptide)
chain: FQCPVCGAKFTQKGNLLRHIKL
In the case of B19, the “log2 fold change of degron read counts” value under setting [1] came to 0.186, the “log2 fold change of degron read counts” value under setting [2] stood at 2.88, the “log2 fold change of degron read counts” value under setting [3] was 0.361 and the “log2 fold change of degron read counts” value (compound: thalidomide) is 3.96.

B20: 46F_47G_49P_50V_52G_53A_54K_55F_67L_, Q9UKT9 (peptide)
chain: FGCPVCGAKFTQKGNLLRHIKL
On to B20, for which the “log2 fold change of degron read counts” value is 3.82 under setting [1], 1.67 under setting [2], -0.46 under setting [3] and 1.12 (compound: thalidomide).

B21: 46F_47M_49P_50V_52G_53A_54K_55F_67L_, Q9UKT9 (peptide)
chain: FMCPVCGAKFTQKGNLLRHIKL
As to B21, the “log2 fold change of degron read counts” value reads like this: under setting [1], -0.124; under setting [2], -0.0797; under setting [3], 0.661; (compound: thalidomide) 0.797.

B22: 46F_47D_49P_50V_52G_53A_54K_55F_67L_, Q9UKT9 (peptide)
chain: FDCPVCGAKFTQKGNLLRHIKL
Turning to B22, the “log2 fold change of degron read counts” value by setting is: under setting [1], 1.65; under setting [2], 0.129; under setting [3], -0.726; (compound: thalidomide) 1.92.
